Shown are actives, neighbours in structure and some others; about 3.5% of the full set was active somewhere.
FBW7 activator: activators of human E3 ligase FBW7; AlphaScreen FBW7–phospho-cyclin E peptide binding, activator screen; normalized activity (activation), % at 26.1 µM; 650,000 compounds, 0.13% hits; AID 1259310; in the data active = normalized activity above about 1.9%;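 note: purified mutant Fbw7 with reduced substrate affinity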
Target sequence (Q969H0 whole entry, looked up): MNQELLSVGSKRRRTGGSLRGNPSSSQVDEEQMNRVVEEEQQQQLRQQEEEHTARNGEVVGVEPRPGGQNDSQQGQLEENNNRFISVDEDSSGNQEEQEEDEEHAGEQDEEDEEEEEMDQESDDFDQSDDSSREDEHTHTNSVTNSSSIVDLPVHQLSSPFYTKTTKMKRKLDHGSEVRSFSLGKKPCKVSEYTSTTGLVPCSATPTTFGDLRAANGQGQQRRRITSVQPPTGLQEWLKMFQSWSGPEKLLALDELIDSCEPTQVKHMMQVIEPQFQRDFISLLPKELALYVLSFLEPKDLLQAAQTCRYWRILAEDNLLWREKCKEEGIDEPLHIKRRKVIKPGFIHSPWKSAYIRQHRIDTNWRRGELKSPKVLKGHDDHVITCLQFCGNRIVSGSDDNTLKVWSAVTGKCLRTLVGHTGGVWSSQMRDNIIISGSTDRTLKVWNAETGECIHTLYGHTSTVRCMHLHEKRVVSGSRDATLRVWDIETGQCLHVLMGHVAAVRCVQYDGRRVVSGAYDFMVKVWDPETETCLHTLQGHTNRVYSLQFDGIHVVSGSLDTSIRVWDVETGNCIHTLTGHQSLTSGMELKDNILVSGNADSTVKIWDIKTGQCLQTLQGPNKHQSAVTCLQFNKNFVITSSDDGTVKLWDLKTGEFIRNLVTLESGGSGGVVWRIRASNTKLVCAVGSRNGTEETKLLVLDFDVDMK
MITF primary: blocks human microphthalmia-associated transcription factor | inhibition, % at 2.6 µM | AID 1259374 | AlphaScreen MITF homodimerization, bead proximity signal | O75030 | 650,000 compounds, 0.91% hits; in the data active = inhibition above about 50%
TEAD-YAP block: TEAD-YAP interaction inhibition; 640,000 compounds, 1.4% hits; HEK-TIYL cells, TEAD-Gal4/YAP UAS-luciferase luminescence; inhibition, % at 9.12 µM; AID 1259422; in the data active = inhibition above about 32%
GPR151 ag: activates the human receptor GPR151. PathHunter beta-arrestin GPR151 cells, luminescence. 650,000 compounds, 1% hits. activation, % at 11.2 µM. Q8TDV0; in the data active = activation above about 4.9%
MITF inh conf: human MITF inhibition, confirmation; inhibition, % at 2.6 µM; shares compounds with MITF primary; AlphaScreen MITF homodimerization, biotin/His-MITF beads; 4,700 compounds, 16% hits; AID 1259372;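 active = inhibition above a cutoff derived from the DMSO control wells, cut at about 28% in these data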;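 note: inhibitors lower the bead chemiluminescence by keeping MITF from dimerizing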
AS interf DR: AlphaScreen optical interference, dose response counter-screen; AlphaScreen optical interference counterscreen, cell-free; 480 compounds, 6% hits; IC50, µM; shares compounds with MITF primary; call rule not given here
AS interf ctr: AlphaScreen optical interference, counter-screen. shares compounds with MITF primary. LysRS AlphaScreen counterscreen, signal interference, triplicate. inhibition, % at 2.6 µM. 4,700 compounds, 7.6% hits. AID 1259376;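 active = inhibition above a cutoff derived from the DMSO control wells, cut at about 30% in these data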
Large screens that a line does not name were inactive (follow-up assays come after a bar, where shown).

Brc1ccccc1CN1CCN(Cc2c[nH]c3ccccc23)CC1	MITF primary 59 | MITF inh conf inactive | AS interf ctr inactive
CCOC(=O)N1CCN(C(=O)CN2CCC(Cn3cnc4ccccc43)CC2)CC1	MITF primary 76 | MITF inh conf inactive | AS interf ctr inactive
CCn1c(SCC(=O)Nc2ccccc2N2CCOCC2)nnc1-c1cccs1	none
COc1ccccc1NC(=O)CN1CCN(c2nccn2-c2ccc(C)cc2)CC1	none
CCOC(=O)c1c(NC(=O)COc2ccc(CC)cc2)sc2c1CCC2	none
O=C(CCOc1ccccc1F)OCc1cc([N+](=O)[O-])cc2c1OCOC2	none
CC(C)(C)NS(=O)(=O)c1ccc(NC(=O)COc2ccc3ccccc3c2)cc1	none
CC1=CC2=NC(=O)/C(=C\c3cc(C)n(-c4cccc(Cl)c4)c3C)C(=N)N2O1	none
COc1cc(Nc2cccc(C(N)=O)c2)cc(OC)c1OC	MITF primary 73 | MITF inh conf inactive | AS interf ctr inactive
C#CCOc1cccc(/C=C2/C(=O)NC(=O)N(c3ccc(C(=O)OC)cc3)C2=O)c1	none
Cc1ccccc1C(=O)Nc1ccc2c(c1)C(=O)NCCO2	MITF primary 50.9 | MITF inh conf inactive | AS interf ctr inactive
CCOc1ccccc1OCCN1CC(C)CC(C)C1 (stereo unspecified)	MITF primary 78 | MITF inh conf inactive | AS interf ctr inactive
COc1ccccc1Oc1nc2c(C)cccn2c(=O)c1/C=C(\C#N)C(=O)N1CCCCC1	none
C=CCNC(=O)CN1CCC(Cn2cnc3cc(C)c(C)cc32)CC1	MITF primary 54.3 | MITF inh conf inactive | AS interf ctr inactive
CCN(C(=O)Cn1ncc2c1-c1cc(C)ccc1OC2)c1cc(OC)ccc1OC	MITF primary 70 | MITF inh conf inactive | AS interf ctr inactive
Cc1cccc(NC(=O)C(F)C(F)(F)F)c1 (stereo unspecified)	none
CCS(=O)(=O)N1CCN(Cc2c[nH]c3ccccc23)CC1	MITF primary 51 | MITF inh conf inactive | AS interf ctr inactive
COc1ccc(CCNC(=O)Cc2cn(-c3ccc(Nc4ccncn4)nn3)c3ccccc23)cc1	none
CC(C)(C)c1cc(Cl)ccc1OCCN1CCNCC1	MITF primary 58.7 | MITF inh conf inactive | AS interf ctr inactive
COc1ccc(NC(=O)COC(=O)CC2CCCCC2)c([N+](=O)[O-])c1	none
COc1cccc(CN2CCN(C(=O)c3ccc(F)cc3)CC2)c1	MITF primary 60 | MITF inh conf 52 | AS interf DR inactive | AS interf ctr inactive
Cc1cc(=O)[nH]c(N/N=C/c2cccc(Cl)c2Cl)n1	MITF primary 79 | MITF inh conf inactive | AS interf ctr inactive
CCOc1ccc(CN(C)CCc2ccccn2)cc1	MITF primary 88 | MITF inh conf inactive | AS interf ctr inactive
CCOc1ccc(C(=S)N2CCCC2)cc1	none
Cc1ccc(NC(=O)COc2ccc(C(C)C)c(C)c2)cc1Cl	none
CC(=O)c1ccc(C(=O)Nc2nc(-c3ccc(Cl)cc3)cs2)cc1	none
CC(C)N1CCN(C(=O)c2ccco2)CC1	MITF primary 51 | MITF inh conf inactive | AS interf ctr inactive
CCCCN(CC)C(=O)CSc1nc2n[nH]c(C)c2c(=N)n1-c1cccc(OC)c1	none
COc1ccc(Nc2nc(NCc3cccc(C(F)(F)F)c3)c3cc(OC)c(OC)cc3n2)cc1	none
c1ccc2c(c1)OCC(c1nc(Nc3cn[nH]c3)c3ccccc3n1)O2 (stereo unspecified)	none
COc1cccc(C(=O)N2CCN(Cc3ccccn3)CC2)c1	MITF primary 92.2 | MITF inh conf inactive | AS interf ctr inactive
O=C(CCCCCN1C(=O)c2ccccc2C1=O)Nc1ccccc1	none
CCN1C(=O)N(CC)C2C1NC(=O)N2CC (stereo unspecified)	none
CCn1c2ccccc2c2cc(CN(C)CCc3ccccn3)ccc21	MITF primary 74 | MITF inh conf inactive | AS interf ctr inactive
O=C(c1cccc(F)c1)N1CCN(Cc2cccnc2)CC1	MITF primary 87 | MITF inh conf inactive | AS interf ctr inactive
CCOc1ccc(CNC(=O)CN2C(=O)C(CC)Sc3ccccc32)cc1OC (stereo unspecified)	MITF primary 50.8 | MITF inh conf inactive | AS interf ctr inactive
CC1CCN(Cc2nnnn2CCCC(=O)NCCc2cccc(Cl)c2)CC1	MITF primary 65 | MITF inh conf inactive | AS interf ctr inactive
COc1cc(OC)c(OC)cc1CN1CCN(Cc2cc(OC)c3c(c2)OCO3)CC1	MITF primary 59 | MITF inh conf inactive | AS interf ctr inactive
CCn1nnnc1SCC(=O)Nc1cccc(NC(C)=O)c1	none
Cc1ccc(OCCOCCN2CCN(C)CC2)c(C)c1	MITF primary 65.3 | MITF inh conf inactive | AS interf ctr inactive
CC(C)CC(=O)Nc1ccc(Cl)c([N+](=O)[O-])c1	none
COC(=O)c1ccc(CN2CCC(Cn3cnc4ccccc43)CC2)cc1	MITF primary 81.7 | MITF inh conf inactive | AS interf ctr inactive
COc1ccc(-c2noc(CNC(=O)Nc3ccccc3C)n2)cc1	none
O=C(Cc1ccccc1)NC(c1ccco1)c1ccc2cccnc2c1O (stereo unspecified)	none
Clc1ccccc1CN1CCN(Cc2ccco2)CC1	MITF primary 69.3 | MITF inh conf inactive | AS interf ctr inactive
O=C(/C=C/c1ccco1)NC(=S)Nc1cc(C(=O)O)ccc1Cl	MITF primary 63.4 | MITF inh conf 68.7 | AS interf DR inactive | AS interf ctr inactive
COc1ccc(Cn2c(O)c(/C=C3\C=CC=N3)c(=O)[nH]c2=O)cc1	none
CCOC(=O)c1c(-c2ccc(F)cc2)csc1NC(=O)CCN1CCN(CC)CC1	MITF primary 71 | MITF inh conf inactive | AS interf ctr inactive
Cc1cc(NC(=O)C(C)NCc2cccs2)no1 (stereo unspecified)	MITF primary 54 | MITF inh conf inactive | AS interf ctr inactive
Cc1cc(-c2cnc(C)nc2C2CCCN(Cc3cccnc3)C2)on1 (stereo unspecified)	MITF primary 53.0 | MITF inh conf inactive | AS interf ctr inactive
NC(=O)C1CCN(c2csc3ccccc3c2=O)CC1	none
COc1ccc(C[C@@H]2NC(=O)[C@H]3CN(C(=O)NC4CCCCC4)CCN3C2=O)cc1	MITF primary 73 | MITF inh conf 62 | AS interf DR inactive | AS interf ctr inactive
O=C(OC1CCCCC1=O)c1ccc(S(=O)(=O)NCc2ccco2)cc1 (stereo unspecified)	none
Cc1nc(-n2cccc2)sc1C(=O)N1CCN(Cc2csc(-c3ccccc3)n2)CC1	none
